The campaign covered roughly 53,000 sequences. About 3,700 (7%) were called active. The sample as a whole holds a higher share of actives than the screen did. Unmarked numbers belong to inactive results.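 How the source made its calls: active means gene knockdowns whose robust z-score for IL-1 alpha signal is at least 2 or at most -2, so actives lie on both sides; inactive means the rest.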

A short description of this assay: Components of the Cytosolic LPS Sensing Pathway: Gene Identification via Genome-wide siRNA Screen.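 Further: robust z of the log signal after scaling to non-targeting control siRNA wells of the plate.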 The settings on record: RAW264.7 macrophages, IL-1a HTRF, actives lie on both sides, screened at 100 nM (by protocol), cells primed 5 h with Pam3CSK4 first. In outline: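 RAW264.7; siRNA 100 nM final, RNAiMAX, 48h 37 degrees C; Pam3CSK4 5 h; LipidA + TransIT-TKO 24 h; IL-1a HTRF; CellTiter-Glo viability; robust z vs negative-control median.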
Turning to CCAUUGUACAGAAAAACACTT against Abhd18, the z-score is 0.41.
As for CGAGAGUGAUGCGCAUUUCTT against Sf3b5, the z-score is -3.04 (active).
For the sequence GGUAGUGAUCCUCAAAAAATT against Myc, the z-score was 1.84.
As for GGCAAUAAUCUUAGAGGUUTT against 9530068E07Rik, the figure is 0.499; as for GGAGUUCAUUCUGGAUAUCTT against Matn2, 1.24; as for GGACUAGUCCUAAGAAGAGTT against Rbmxl2, -1.27.
Take GGCCUAAAUUGACAAACUUTT against Oga: the z-score is 1.04.
Regarding GCGAUUGUGCUUUUGAGCCTT against Tanc2, the z-score is 1.97.
Turning to GGUGUUAGAUUCUUUGUAATT against Cst6, the z-score is 2.04 (active).
CCUCAUUCGAUACAUCUGUTT against Ints3: the z-score was 0.319.
As for CGCAGGACAUUUGGUUUUGTT against Ssxb2, the figure is 2.88 (active); as for GGCUGACAGACAAGAUUGUTT against Tfb1m, -1.3; as for CCUUUAUGGGACACUAUUUTT against Alb, 0.588.
As for GGUGUUCGAUGGACGUGAUTT against Bmp1, the z-score was -0.183.
As for GGACACUGCAAAAGAGGAGTT against Defa4, the figure is 1.37; as for GGUCAAAAGACUGUACAUATT against Timm8a2, 2.07 (active).
As for GGAGCUUUCUCAAGAUUCATT against Arid1a, the figure is 0.263; as for CCAUGGGCCUACCAAACAGTT against Celf2, -1.86; as for GGGUGAAGUAGGUGAAAAATT against H2-M10.6, -0.361.
For the sequence GCUCAGUUUCUCAUGAAACTT against Tespa1, the z-score was 0.206.
Turning to CGGGCUCAGGUAAAACUCUTT against Ddx31, the z-score is -0.217.
The figure for GCGAAUUCGUGAGAAGAGCTT against Ripk4 is -0.884; for GCUCUACCGUUAAGUUAUUTT against Eif4e2 it is 0.499.
With GGGACUGCAUACUUAAGUUTT against Amacr, the z-score was 1.31.
For the sequence GGAUUGUCAGAAAUCCUGATT against Adat2, the z-score is -1.22.
Consider GGUUCUCCAAACUCUGCCATT against Arhgap1, for which the z-score is 2.29 (active).
As to CGACCAGAAGUGGUAUGUCTT against Adra2a, the z-score was -1.03.
As to GGGCAUACAUAUAACCUAUTT against Fermt2, the z-score was -0.285.
On to GGGUGAGAUGAAAUGCAUCTT against Efemp2, for which the z-score is 0.264.
As to GGAGAGACCACCCUUUCAGTT against Fahd2a, the z-score was -0.432.
Regarding GCUUGUUCACCCAGUUAUGTT against Hexdc, the z-score is 1.15.
Consider GCUUUCUUACCAAGAGUCATT against Vsig8, for which the z-score was -2.89 (active).
On to GGAGAUCAGCUGUCUAAUGTT against Tmem237, for which the z-score is -0.207.
With GGCCUAUAAGUUGGACUCCTT against Sstr5, the z-score was -0.897.
The figure for GACCUUUCUCUUCUUGGCUTT against Olfr434 is -2.1 (active).
As for GGAAAGUCUACAUGUAUUATT against Enpp6, the z-score was -0.886.
Regarding GGCUUAGCUUUUGUGAUUCTT against Olfr143, the z-score was -1.24.
CCAAGCUUACACUAGUGUUTT against Cdk6: the z-score was -0.429.
“GGUUUAGAAUGCAUAACAGTT against Dzank1”: the z-score is -0.217.
Take GCAUCAUCACCACCAUCACTT against Pou3f3: the z-score was -0.598.
Take CCUCAUUUCAACCAUUCACTT against Lyzl6: the z-score is -2.36 (active).
Take GCGUGUUGUGAUGUCACCUTT against Cisd1: the z-score is -0.0193.
Take CAACUCUCUUGCUCAGACATT against Olfr814: the z-score is -0.268.
GAGUGUGCAUUUUGUUAGUTT against Olfr136: the z-score was 0.763.
Regarding GGGAAAAAUAUCAGUUAUGTT against Khdrbs1, the z-score was 0.465.
GGGAAAUGGUGAAUCACAGTT against Dpp8: the z-score is 2.25 (active).
In the case of GGAUCUACGCAAGCAAGCATT against Oxnad1, the z-score was 2.12 (active).
Take GGAACUGAAGGGCAAUAUCTT against Kifc5b: the z-score was 1.99.
With “CCCACUUUCUUUGAUAACUTT against Bcl2l11”, the z-score was 0.585.
As for GCUGAAGCAUACAUUUGUGTT against Tas2r137, the z-score was -0.226.
The figure for GGAAGGAUCUAAUCUUUUUTT against Vamp2 is 1.56; for GGAAGGGUCAGAAAAAUGUTT against Slc1a2 it is 0.202.
CUUUUGUAAAGCCUUCCACTT against Zfp708: the z-score is -0.259.
For the sequence GGAUGAUGAAUUCACACACTT against Calr, the z-score was 3.18 (active).
With GGGCAAGCCACUCAUGUUGTT against Me2, the z-score is -0.997.
Consider “GGUGGUCCAGACCAAGUACTT against Pfdn5”, for which the z-score was -1.02.
With GCAACUCAGAAUGUAGUGUTT against Gnai1, the z-score is 0.298.
On to GGUGUUAAGACUCAGCUCATT against Micall2, for which the z-score is -1.49.
Consider CCUACCGUUACCUAAGUGATT against Kcnj5, for which the z-score is -1.15.
For CGCAGAACCCUGGUUUCUATT against Trappc11, the z-score was -0.232.
Turning to GGUGGGCACUCUGGUUUUUTT against Eif4e, the z-score is 4.66 (active).
On to CCCUACAGUACUAAUCAAATT against Ptgs2, for which the z-score was 0.6.
On to GCGUAUUUCCUUUCGGAGUTT against Exoc3, for which the z-score is 0.116.
Regarding GGAUGAUCGCUUUUGCUAUTT against Caly, the z-score was 2.02 (active).
The figure for GCAUUUUAGACUCAGAAUCTT against Car3 is -0.047; for GGUUCAAGGUGAAGACUCCTT against Reg3b it is 0.793; for GCGACUCACUAUUUGGGCATT against Ell3 it is 0.471.
On to AUUGCAUUGUAUUCACUUGTT against Psg22, for which the z-score is 0.777.
Turning to GGCUAAGAAACUGAAGAGATT against Ccm2l, the z-score was -1.59.
In the case of GCAACCAUUCUGGUAUUACTT against Zfp108, the z-score is 0.904.
For the sequence GGAGCAAGUAUUUACAUUGTT against Psmd10, the z-score is 1.55.
Turning to GGACGAAGAGGAGAAAGAGTT against Ccdc184, the z-score was -1.25.
Take GCAGUGCGAUUGCUUACAGTT against Tube1: the z-score was 1.07.
Consider CGGCUAGAUGAUCCUACCUTT against Tsga13, for which the z-score is -0.542.
For GCUUGAAUGGAGCGAAUCGTT against Chat, the z-score is 4.86 (active).
Turning to GGAUAUUCACUUUCAUAUGTT against Gulp1, the z-score was 1.25.
With CCUUUGACGGCCAUGAGUATT against Muc6, the z-score is -1.39.
In the case of “GGGAGAUGCAACAACAAGATT against Epx”, the z-score is -0.847.
Consider GGGCAUGGAACAAGAUGUCTT against Nckipsd, for which the z-score was -2.43 (active).
Regarding CCUUUCCUAACUUGAUCACTT against Cbr2, the z-score is 0.443.
As for GGGUUUUAUCAGCUAAAAATT against Plppr4, the figure is 2.29 (active).
Take GCCAUUCUAGGAACUCUGATT against Thrap3: the z-score was -1.3.
As for GGCAUGGCUGGCAAAAACATT against Ppp1r15a, the z-score was -1.85.
With GGCCCUGAACUGGUUUUGUTT against Osbpl10, the z-score is -0.119.
As for GGUGAAUGGCAUGACCAUATT against Asb9, the z-score is 0.49.
Consider GGAAAAAUCAGUUUCGUCUTT against Dgkq, for which the z-score is 0.305.
Consider GGAAAAAACGCACCAGCAUTT against Pou2f1, for which the z-score was 0.0271.
Regarding GGUCGUGUACUCGUUCAGUTT against Pcdh10, the z-score was 2.04 (active).
Regarding CCUGGAUGCAGGUUAAGCUTT against Dppa5a, the z-score was -0.817.
Take GGAGAUUGGGAUCAAAGCCTT against Mthfd1: the z-score was -1.56.
For GGAAAAUAAGCUAAGGAAGTT against Peg12, the z-score was -0.018.
On to GGACCCAGCUCCUGUACAUTT against Ypel3, for which the z-score was 2.31 (active).
On to GGUGAACGACUCCAUGUAUTT against Nectin1, for which the z-score is -0.448.
As for GGCCACUUGAGAACAUUCGTT against Nop10, the figure is 0.331.
The figure for GCAUAGCCACAAGGUUAAUTT against Nat8f4 is 0.35; for GGUGGUUAGAUCUUACGCUTT against Tmem184a it is 4.37 (active).
As for GGAAACCUGCAUCCUAUGATT against Olfr195, the figure is -0.196; as for GGCUCCAUCAAGAAAAGUUTT against Usp21, 0.681.
Consider GGUCGUGAUAUUAUUGGGUTT against Ddx47, for which the z-score was 2.91 (active).
Turning to GGAGAGCUCUAUGGAUCGATT against Fgf16, the z-score is 0.784.
With CCUUAUUGAGACGAAUACGTT against Fastkd1, the z-score was -0.958.
For the sequence GGCGGAGAGGAAAUCUAUGTT against Mycs, the z-score is 1.4.
The figure for GUACACCACAAUCCUCACCTT against Olfr677 is -0.0852; for GGCAAAUGAGAAACAGCAATT against Cxcl16 it is -2.23 (active).
As for GGAAAGUGAUGUCACAAAATT against G3bp1, the z-score was 1.31.
For the sequence CCACGGAGACAACUUAGUATT against Scfd2, the z-score is 0.568.
Regarding GCAAAUUUUAUAUGCGACUTT against Glipr1, the z-score is -0.561.
With AUAAGAUGUUGCUCGGAACTT against Olfr1193, the z-score was 1.26.

(Values after PubChem BioAssay AID1508600 (Functional Genomics Laboratory (NCATS/FGL), 2020).)
